Our source for the Potency values is PubChem BioAssay (Tox21).

Records with an inconclusive call do not appear. Activity calls are given as the source filed them. The call rests on the fitted dose curve; in most records, active means well fitted curve in the direction sought with a large enough effect in the repeat runs; inconclusive means weak or mixed curves; inactive means no such curve, though single readings can be large; an effect the other way counts as inactive or inconclusive.

Assay [1] has as its target Cytochrome P450 2C19 (Homo sapiens) (UniProt P33261). Description: Cytochrome P450 Family 2 Subfamily C Member 19 (CYP2C19) small molecule antagonists: luciferase reporter qHTS assay (AID 1671197). Further: nearly all actives have a fitted effect of over 65% in size. Summed up:
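Enzyme-substrate mix with proluciferin substrate (P450-Glo CYP2C19 system) preincubated with compounds 10 min at room temperature; NADPH regeneration solution added, 37C for 1 h; detection reagent stops reaction, luminescence read after 20 min. Ketoconazole positive control.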
For orientation: Reporter assays use an easily measured gene product as a stand-in for the process of interest.

Assay [2] has as its target Cytochrome P450 1A2 (Homo sapiens) (UniProt P05177). As to the kind of experiment: Cytochrome P450 Family 1 Subfamily A Member 2 (CYP1A2) small molecule antagonists: luciferase reporter qHTS assay (AID 1671199). Further: nearly all actives have a fitted effect of over 50% in size. An outline of the steps: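 Signal from luciferin formed by CYP1A2 from a proluciferin substrate is read as luminescence, expressed in relative luminescence units. Compounds sit with enzyme 10 min, NADPH-driven reaction runs 1 h, all at room temperature.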

Assay [3] concerns the target Voltage-gated inwardly rectifying potassium channel KCNH2 (Homo sapiens) (UniProt Q12809). Description: Human Ether-a-go-go-Related Gene (hERG) channel small molecule antagonists: fluorescence cell-based qHTS assay (AID 1671200). Further: nearly all actives have a fitted effect of over 50% in size. Summed up:
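Kinetic two-minute fluorescence traces, sampled at 1 s, were collected following thallium stimulus of U2OS cells (1000 per well) that had been cultured overnight at 37 C and loaded with FluxOR II.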
(hERG is a cardiac potassium channel; its block is linked to QT prolongation.)

Assay [4] has as its target Cytochrome P450 3A4 (Homo sapiens) (UniProt P08684). Description: Cytochrome P450 Family 3 Subfamily A Member 4 (CYP3A4) small molecule antagonists: luciferase reporter qHTS assay (AID 1671201). Further: nearly all actives have a fitted effect of over 50% in size. Summed up:
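Proluciferin-to-luciferin conversion by CYP3A4, NADPH-regenerated, 1 h RT; luminescence read as RLU. Ketoconazole as control.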

The target of assay [5] is Cytochrome P450 2C9 (Homo sapiens) (UniProt P11712). As to the kind of experiment: Cytochrome P450 Family 2 Subfamily C Member 9 (CYP2C9) small molecule antagonists: luciferase reporter qHTS assay (AID 1671198). Further: nearly all actives have a fitted effect of over 50% in size. Summed up: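 Enzyme-substrate mix preincubated with compound 10 min at room temperature; reaction started with NADPH regeneration solution, 1 h 37C. Luminescent luciferin product read after 20 min detection reagent.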
Cytochrome P450 2C9 (Homo sapiens), sequence (P11712 whole entry, looked up): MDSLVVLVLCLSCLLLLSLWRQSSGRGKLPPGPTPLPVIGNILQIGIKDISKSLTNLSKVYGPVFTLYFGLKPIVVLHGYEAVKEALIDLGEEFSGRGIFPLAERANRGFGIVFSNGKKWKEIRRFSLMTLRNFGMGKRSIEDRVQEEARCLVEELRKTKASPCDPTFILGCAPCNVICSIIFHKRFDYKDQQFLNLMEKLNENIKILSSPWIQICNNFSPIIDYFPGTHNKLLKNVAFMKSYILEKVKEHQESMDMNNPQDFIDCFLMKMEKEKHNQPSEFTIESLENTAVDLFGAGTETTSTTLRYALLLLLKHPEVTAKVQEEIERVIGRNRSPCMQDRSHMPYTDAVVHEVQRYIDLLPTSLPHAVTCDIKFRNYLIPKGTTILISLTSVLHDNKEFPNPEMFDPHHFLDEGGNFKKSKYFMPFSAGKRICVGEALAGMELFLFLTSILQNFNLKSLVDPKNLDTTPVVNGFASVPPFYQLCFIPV
Potency means the concentration at half of the fitted maximal effect.

Cytochrome P450 1A2 (Homo sapiens), sequence (P05177 whole entry, looked up): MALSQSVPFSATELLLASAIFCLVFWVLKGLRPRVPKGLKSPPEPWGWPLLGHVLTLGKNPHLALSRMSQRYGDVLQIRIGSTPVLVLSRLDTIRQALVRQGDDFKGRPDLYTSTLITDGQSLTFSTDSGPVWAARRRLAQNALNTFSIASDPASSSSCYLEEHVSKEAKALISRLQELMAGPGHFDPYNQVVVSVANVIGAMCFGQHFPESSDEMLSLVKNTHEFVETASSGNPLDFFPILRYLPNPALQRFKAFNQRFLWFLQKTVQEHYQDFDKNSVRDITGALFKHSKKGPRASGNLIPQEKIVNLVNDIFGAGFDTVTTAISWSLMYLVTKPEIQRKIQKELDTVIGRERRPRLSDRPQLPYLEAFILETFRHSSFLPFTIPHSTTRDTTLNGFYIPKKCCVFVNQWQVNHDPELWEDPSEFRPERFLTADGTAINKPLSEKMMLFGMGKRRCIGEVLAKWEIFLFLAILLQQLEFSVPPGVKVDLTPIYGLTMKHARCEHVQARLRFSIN
Voltage-gated inwardly rectifying potassium channel KCNH2 (Homo sapiens), sequence (Q12809 whole entry, looked up): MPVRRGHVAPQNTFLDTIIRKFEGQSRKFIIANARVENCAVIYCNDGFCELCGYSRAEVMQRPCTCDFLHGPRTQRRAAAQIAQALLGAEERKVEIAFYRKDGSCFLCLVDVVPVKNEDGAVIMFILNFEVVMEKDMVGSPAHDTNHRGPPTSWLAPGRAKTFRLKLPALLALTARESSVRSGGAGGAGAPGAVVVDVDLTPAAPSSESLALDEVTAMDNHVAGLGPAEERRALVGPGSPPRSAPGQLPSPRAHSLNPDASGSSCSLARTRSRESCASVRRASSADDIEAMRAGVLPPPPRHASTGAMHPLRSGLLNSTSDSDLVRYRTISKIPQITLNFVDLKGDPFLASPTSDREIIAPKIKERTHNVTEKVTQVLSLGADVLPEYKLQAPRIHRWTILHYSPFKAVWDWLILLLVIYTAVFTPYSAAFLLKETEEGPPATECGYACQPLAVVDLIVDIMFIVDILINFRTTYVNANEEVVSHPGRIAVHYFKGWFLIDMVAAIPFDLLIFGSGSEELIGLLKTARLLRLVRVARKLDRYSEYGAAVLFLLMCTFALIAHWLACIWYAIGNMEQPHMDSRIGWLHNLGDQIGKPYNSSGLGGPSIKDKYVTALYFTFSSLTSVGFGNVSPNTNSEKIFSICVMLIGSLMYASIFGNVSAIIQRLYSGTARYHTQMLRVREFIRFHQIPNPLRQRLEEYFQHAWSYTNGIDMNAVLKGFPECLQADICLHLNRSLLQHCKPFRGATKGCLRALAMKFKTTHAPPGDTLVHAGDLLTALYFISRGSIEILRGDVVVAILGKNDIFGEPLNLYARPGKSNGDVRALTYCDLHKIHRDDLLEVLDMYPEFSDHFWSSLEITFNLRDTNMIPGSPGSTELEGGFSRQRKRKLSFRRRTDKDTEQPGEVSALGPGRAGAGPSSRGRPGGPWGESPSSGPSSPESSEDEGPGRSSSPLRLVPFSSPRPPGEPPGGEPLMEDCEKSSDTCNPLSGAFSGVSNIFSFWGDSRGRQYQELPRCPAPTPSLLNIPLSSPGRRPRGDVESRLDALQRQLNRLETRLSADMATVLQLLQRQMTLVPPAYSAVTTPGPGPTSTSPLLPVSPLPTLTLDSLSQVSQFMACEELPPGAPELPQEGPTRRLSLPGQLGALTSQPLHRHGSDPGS
Cytochrome P450 3A4 (Homo sapiens), sequence (P08684 whole entry, looked up): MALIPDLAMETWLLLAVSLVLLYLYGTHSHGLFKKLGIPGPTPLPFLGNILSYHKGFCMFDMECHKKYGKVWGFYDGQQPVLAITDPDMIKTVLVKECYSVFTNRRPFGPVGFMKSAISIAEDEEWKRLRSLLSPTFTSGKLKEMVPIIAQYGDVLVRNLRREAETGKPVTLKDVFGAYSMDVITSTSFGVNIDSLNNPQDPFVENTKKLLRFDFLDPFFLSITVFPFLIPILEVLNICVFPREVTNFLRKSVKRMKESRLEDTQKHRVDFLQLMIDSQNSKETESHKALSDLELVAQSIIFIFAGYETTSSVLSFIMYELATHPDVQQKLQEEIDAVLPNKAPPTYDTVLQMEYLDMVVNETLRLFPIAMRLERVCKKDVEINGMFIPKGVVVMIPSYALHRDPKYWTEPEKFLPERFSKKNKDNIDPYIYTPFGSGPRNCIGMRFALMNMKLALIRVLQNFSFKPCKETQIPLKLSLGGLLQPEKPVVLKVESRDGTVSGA
Cytochrome P450 2C19 (Homo sapiens), sequence (P33261 whole entry, looked up): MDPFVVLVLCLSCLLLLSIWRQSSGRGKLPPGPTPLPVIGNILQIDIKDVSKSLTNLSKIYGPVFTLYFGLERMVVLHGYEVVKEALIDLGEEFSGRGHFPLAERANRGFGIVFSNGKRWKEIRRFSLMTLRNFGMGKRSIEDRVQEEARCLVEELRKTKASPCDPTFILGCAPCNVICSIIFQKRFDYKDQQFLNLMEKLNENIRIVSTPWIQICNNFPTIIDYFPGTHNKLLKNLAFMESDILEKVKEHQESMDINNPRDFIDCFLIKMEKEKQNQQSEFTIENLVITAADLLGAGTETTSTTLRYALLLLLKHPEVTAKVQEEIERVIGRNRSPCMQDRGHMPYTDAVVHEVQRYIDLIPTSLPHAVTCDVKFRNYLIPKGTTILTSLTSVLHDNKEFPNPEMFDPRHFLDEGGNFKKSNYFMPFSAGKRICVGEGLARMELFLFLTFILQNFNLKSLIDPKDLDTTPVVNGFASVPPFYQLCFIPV

For the compound `c1ccc(OCc2ccc(CCCN3CCOCC3)cc2)cc1`, the values for the Potency in assay [1] and in assay [3] were 38.9 µM (active) and 12 µM (active), respectively. In addition, the Potency result in assay [2] is “inactive”.

For `CC(CN)CCCN` (configuration not stated), the Potency result in assay [1], in assay [2] and in assay [3] was “inactive” throughout. In assay [4], the Potency is 6.33 µM (active).

Turning to `CC(C)CC=O`, the Potency in assay [1] was 35.6 µM (active). The Potency entry in assay [2] and in assay [3] was “inactive” each time.

For `CCN1CCC[C@H]1CNC(=O)c1c(OC)ccc(Br)c1OC`, the Potency entry in assay [1], in assay [2] and in assay [3] was “inactive” each time.

`COC(Cc1ccccc1)OC`: the Potency entry in assay [1], in assay [2] and in assay [3] was “inactive” in each case.

Regarding `O=S(=O)(O)c1ccc(O)c2ncccc12`, the Potency entry in assay [1], in assay [2], in assay [3] and in assay [4] was “inactive” throughout.

Take `O=C1c2cccc(O)c2C(=O)c2c(O)cc(CO)cc21`: the Potency result in assay [1], in assay [3] and in assay [4] was “inactive” in each case. Further, in assay [2], the Potency is 8.94 µM (active).

On to `Nc1nc(N)c2nc(CNc3ccc(C(=O)N[C@@H](CCC(=O)O)C(=O)O)cc3)cnc2n1`, for which the Potency result in assay [1], in assay [2], in assay [3] and in assay [4] was “inactive” each time.

For `C=Cc1c(C)c2cc3[nH]c(cc4nc(cc5nc(cc1[nH]2)C(C)=C5CCC(=O)O)C(CCC(=O)O)=C4C)c(C)c3C=C`, the Potency entry in assay [1], in assay [2], in assay [3] and in assay [4] was “inactive” in each case.

With `C=C(C)C(=O)OCCOc1ccccc1`, the values for the Potency in assay [1] and in assay [2] were 31.7 µM (active) and 25.2 µM (active), respectively. For the same compound, the Potency entry in assay [3] and in assay [4] was “inactive” each time.

Consider `Cc1cccc(Oc2ccccc2)c1`, for which the Potency in assay [1] is 69.2 µM (active); in assay [2], 34.7 µM (active); in assay [3] it was 13.5 µM (active); in assay [4] it was 34.7 µM (active).

Take `CCCCCc1ccc(N)cc1`: the Potency in assay [1] is 6.33 µM (active); in assay [2] it was 28.3 µM (active); in assay [4], 31.7 µM (active). In addition, the Potency result in assay [3] was “inactive”.

For the compound `CC[C@H](C)[C@H](N)C(=O)O`, the Potency entry in assay [1], in assay [2] and in assay [3] was “inactive” throughout.

`Cc1ccccc1N=Nc1ccc(N=Nc2c(O)ccc3ccccc23)c(C)c1`: the Potency in assay [1] is 34.7 µM (active); in assay [2], 13.8 µM (active). In addition, the Potency result in assay [3] is “inactive”.

On to `CCCCC(CC)(CO)CO`, for which the Potency in assay [1] is 56.4 µM (active). Besides, the Potency result in assay [2], in assay [3] and in assay [4] was “inactive” in each case.

Regarding `CN1CCC[C@@H]1c1cccnc1`, the Potency result in assay [1], in assay [2] and in assay [3] was “inactive” each time.

With `CC1(C)CCC(C)(C)c2cc(NC(=O)c3ccc(C(=O)O)cc3)ccc21`, the Potency entry in assay [1], in assay [2] and in assay [3] was “inactive” throughout.

Turning to `CC(C)(C)c1cc(CCC(=O)OCC(COC(=O)CCc2cc(C(C)(C)C)c(O)c(C(C)(C)C)c2)(COC(=O)CCc2cc(C(C)(C)C)c(O)c(C(C)(C)C)c2)COC(=O)CCc2cc(C(C)(C)C)c(O)c(C(C)(C)C)c2)cc(C(C)(C)C)c1O`, the Potency is 33.8 µM (active) in assay [1] and 6.75 µM (active) in assay [2]. In addition, the Potency result in assay [3] and in assay [4] was “inactive” in each case.

With `C=CC(=O)OCC(C)OCC(C)OCC(C)OC(=O)C=C` (configuration not stated), the Potency in assay [1] is 3.56 µM (active); in assay [2] it was 6.33 µM (active); in assay [4], 5.03 µM (active). Moreover, in assay [3], the Potency result is “inactive”.

Regarding `O=C(Cl)c1c(Cl)cccc1Cl`, in assay [1], the Potency is 36 µM (active). In addition, the Potency entry in assay [2], in assay [3] and in assay [4] was “inactive” throughout.

Regarding `CCCC(C)C`, the Potency in assay [1] is 71.7 µM (active); in assay [2], 63.9 µM (active). The Potency entry in assay [3] and in assay [4] was “inactive” each time.

`Cc1cccc(OCCOc2cccc(C)c2)c1`: the Potency in assay [1] was 3.77 µM (active); in assay [2] it was 8.45 µM (active). Besides, in assay [3], the Potency result is “inactive”.

`CC[C@]12CCCN3CCc4c(n(c5ccccc45)C(=O)C1)[C@@H]32`: the Potency is 4.9 µM (active) in assay [1] and 1.69 µM (active) in assay [3]. Further, the Potency result in assay [2] is “inactive”.

Turning to `CCOc1cc(OCC)c(C(=O)CCC(=O)O)cc1OCC`, the Potency result in assay [1], in assay [2] and in assay [3] was “inactive” each time.

For `OC(CCN1CCCCC1)(c1ccccc1)C1CCCCC1` (configuration not stated), the Potency result in assay [5] and in assay [2] was “inactive” each time.

In the case of `CCN(CC)C(C)CN1c2ccccc2Sc2ccccc21` (configuration not stated), the figures for the Potency in assay [1] and in assay [2] were 34.7 µM (active) and 7.76 µM (active), respectively. Besides, the Potency entry in assay [4] is “inactive”.

For the compound `C1=Cc2ccccc2C1`, the Potency in assay [1] was 39.9 µM (active). Besides, the Potency result in assay [3] and in assay [4] was “inactive” each time.

Consider `C=CCCCCCC`, for which the Potency entry in assay [5], in assay [2] and in assay [3] was “inactive” throughout.

`CCCCCCCCCC=O`: the Potency entry in assay [1], in assay [3] and in assay [4] was “inactive” each time.

With `CCC(C)N(C)C(=O)c1cc2ccccc2c(-c2ccccc2Cl)n1` (configuration not stated), the Potency in assay [5] was 20.5 µM (active). Moreover, the Potency entry in assay [2] and in assay [3] was “inactive” each time.
